From PubChem BioAssay (EPA / NIEHS)
Records with an inconclusive call do not appear. Activity calls are given as the source filed them. The calls were made as follows: active = hit-call score of the fitted dose curve at least 0.9, where 1 is the maximum; inconclusive = response in the unintended direction; inactive = score below 0.9.

The compounds below were run on Cytochrome P450 3A4 (Homo sapiens) (UniProt P08684) (assay: CLD_CYP3A4_24hr: CellzDirect (CLD) Gene Expression Assay for xenobiotic metabolism (CYP3A4) at 24 hours (AID 2283689)).
Chain of Cytochrome P450 3A4 (Homo sapiens) (P08684 whole entry, looked up): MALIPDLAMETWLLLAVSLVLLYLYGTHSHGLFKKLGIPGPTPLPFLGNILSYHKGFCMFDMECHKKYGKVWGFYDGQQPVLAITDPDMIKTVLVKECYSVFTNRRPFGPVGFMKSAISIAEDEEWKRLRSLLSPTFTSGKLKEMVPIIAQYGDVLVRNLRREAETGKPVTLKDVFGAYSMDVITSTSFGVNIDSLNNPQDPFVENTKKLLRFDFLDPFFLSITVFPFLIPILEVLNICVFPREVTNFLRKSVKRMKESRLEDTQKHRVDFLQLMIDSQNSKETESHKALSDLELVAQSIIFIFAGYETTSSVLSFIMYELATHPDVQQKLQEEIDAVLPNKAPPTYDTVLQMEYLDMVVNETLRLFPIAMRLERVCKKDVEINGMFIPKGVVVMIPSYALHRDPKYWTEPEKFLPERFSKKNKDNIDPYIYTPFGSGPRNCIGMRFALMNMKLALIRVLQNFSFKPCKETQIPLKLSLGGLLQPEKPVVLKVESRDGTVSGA
Outline: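 CYP3A4 mRNA induction read by quantitative nuclease protection (chemiluminescence) 24 hr after dosing. Cultured human hepatocytes (two donor preparations) treated daily, vehicle 0.2% DMSO; phase-contrast morphology annotates cytotoxicity.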
For `Nc1nc(N)nc(NC2CC2)n1`, the outcome was “inactive”.
In the case of `CCOP(=S)(OCC)OC(Cl)C(Cl)(Cl)Cl` (stereo not drawn), the AC50 is reported as 6.19 µM (active).
`CCOP(=S)(OCC)SCCSCC` was tested, and the AC50 was 20 µM (active).
`CC[C@H](C)[C@H]1O[C@]2(C=C[C@@H]1C)C[C@@H]1C[C@@H](C/C=C(\C)[C@@H](O[C@H]3C[C@H](OC)[C@@H](O[C@H]4C[C@H](OC)[C@@H](NC)[C@H](C)O4)[C@H](C)O3)[C@@H](C)/C=C/C=C3\CO[C@@H]4[C@H](O)C(C)=C[C@@H](C(=O)O1)[C@]34O)O2` was tested, and the outcome was “inactive”.
With `Cc1nn(-c2cc(NS(C)(=O)=O)c(Cl)cc2Cl)c(=O)n1C(F)F` the AC50 was 0.376 µM (active).
In the case of `CCCOCC(=Nc1ccc(Cl)cc1C(F)(F)F)n1ccnc1`, the AC50 is reported as 1.9 µM (active).
With `C[Si](Cn1cncn1)(c1ccc(F)cc1)c1ccc(F)cc1` the AC50 was 1.89 µM (active).
`CCCSP(=O)(OCC)SCCC` was tested, and the outcome was “inactive”.
With `Cc1ccn2nc(S(=O)(=O)Nc3c(F)cccc3F)nc2n1` the outcome was “inactive”.
With `CCOC(=O)CC(SP(=O)(OC)OC)C(=O)OCC` (stereo not drawn) the AC50 was 20 µM (active).
`CSc1nnc(C(C)(C)C)c(=O)n1N` was tested, and the AC50 was 4.88 µM (active).
In the case of `FC(F)C(F)(F)OCC(Cn1cncn1)c1ccc(Cl)cc1Cl` (stereo not drawn), the AC50 is reported as 0.949 µM (active).
In the case of `COc1ccc(C(=CC(=O)N2CCOCC2)c2ccc(Cl)cc2)cc1OC`, the AC50 is reported as 2.09 µM (active).
`CCOP(=O)(SC(C)CC)N1CCSC1=O` (stereo not drawn) was tested, and the AC50 was 13.4 µM (active).
`CON=C(C(=O)OC)c1ccccc1CON=C(C)c1cccc(C(F)(F)F)c1` was tested, and the AC50 was 15.6 µM (active).
With `N#CSCSC#N` the outcome was “inactive”.
`CSC1=N[C@@](C)(c2ccccc2)C(=O)N1Nc1ccccc1` was tested, and the outcome was “inactive”.
For `CCOP(=S)(Oc1cnc(C(C)(C)C)nc1)OC(C)C` (stereo not drawn), the AC50 was 0.464 µM (active).
`CCOP(=O)(OCC)Oc1cc(C)nc(C(C)C)n1` was tested, and the outcome was “inactive”.
In the case of `CC(=NC#N)N(C)Cc1ccc(Cl)nc1`, the outcome is reported as “inactive”.
`CCCCSP(=O)(SCCCC)SCCCC` was tested, and the AC50 was 1.9 µM (active).
`CNC(=O)ON=C(C)SC` was tested, and the outcome was “inactive”.
For `COc1cc(OC)nc(Sc2cccc(Cl)c2C(=O)O)n1`, the AC50 was 20 µM (active).
With `CC(C)N(C(=O)SCC(Cl)=C(Cl)Cl)C(C)C` the AC50 was 20 µM (active).
For `C#CC(C)(C)NC(=O)c1cc(Cl)cc(Cl)c1`, the outcome was “inactive”.
In the case of `Nc1c(Cl)cc([N+](=O)[O-])cc1Cl`, the outcome is reported as “inactive”.
In the case of `CN(C)NC(=O)CCC(=O)O`, the outcome is reported as “inactive”.
`CCc1cccc(CC)c1N(COC)C(=O)CCl` was tested, and the AC50 was 15.7 µM (active).
`COc1cccc(C(=O)NN(C(=O)c2cc(C)cc(C)c2)C(C)(C)C)c1C` was tested, and the AC50 was 3.74 µM (active).
`CCCSP(=O)(OCC)Oc1ccc(Br)cc1Cl` (stereo not drawn) was tested, and the AC50 was 20 µM (active).
With `CC(C)=CC1C(C(=O)OCN2C(=O)C3=C(CCCC3)C2=O)C1(C)C` (stereo not drawn) the AC50 was 4.28 µM (active).
With `CN(C)C(=O)Nc1cccc(C(F)(F)F)c1` the AC50 was 20 µM (active).
In the case of `C#CCC1=C(C)C(OC(=O)C2C(C=C(C)C)C2(C)C)CC1=O` (stereo not drawn), the AC50 is reported as 4.64 µM (active).
In the case of `CC(COc1ccc(Oc2ccccc2)cc1)Oc1ccccn1` (stereo not drawn), the AC50 is reported as 4.68 µM (active).

What follows are compounds tested on Glyceraldehyde-3-phosphate dehydrogenase (Homo sapiens) (UniProt P04406) (assay: CLD_GAPDH_24hr: CellzDirect (CLD) Gene Expression Assay for Baseline Control (Glyceraldehyde 3-phosphate dehydrogenase) at 24 hours (AID 2283692)).
Chain of Glyceraldehyde-3-phosphate dehydrogenase (Homo sapiens) (P04406 whole entry, looked up): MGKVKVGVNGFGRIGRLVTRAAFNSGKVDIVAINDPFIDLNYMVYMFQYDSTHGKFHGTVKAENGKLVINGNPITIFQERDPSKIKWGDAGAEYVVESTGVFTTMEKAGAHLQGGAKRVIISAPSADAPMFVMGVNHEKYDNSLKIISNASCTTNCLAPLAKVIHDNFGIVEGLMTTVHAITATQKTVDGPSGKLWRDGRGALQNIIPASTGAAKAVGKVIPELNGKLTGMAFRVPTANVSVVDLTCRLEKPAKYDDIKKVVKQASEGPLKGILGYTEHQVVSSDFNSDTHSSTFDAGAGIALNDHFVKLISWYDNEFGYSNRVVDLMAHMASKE
Outline: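 GAPDH baseline-control readout: qNPA chemiluminescent mRNA signal in human primary hepatocytes harvested 24 h after daily dosing, normalised to 0.2% DMSO with positive fitting direction; cytotoxicity annotated by phase-contrast morphology.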
For `Nc1nc(N)nc(NC2CC2)n1`, the outcome was “inactive”.
In the case of `CCOP(=S)(OCC)OC(Cl)C(Cl)(Cl)Cl` (stereo not drawn), the outcome is reported as “inactive”.
In the case of `CC[C@H](C)[C@H]1O[C@]2(C=C[C@@H]1C)C[C@@H]1C[C@@H](C/C=C(\C)[C@@H](O[C@H]3C[C@H](OC)[C@@H](O[C@H]4C[C@H](OC)[C@@H](NC)[C@H](C)O4)[C@H](C)O3)[C@@H](C)/C=C/C=C3\CO[C@@H]4[C@H](O)C(C)=C[C@@H](C(=O)O1)[C@]34O)O2`, the outcome is reported as “inactive”.
In the case of `CCCOCC(=Nc1ccc(Cl)cc1C(F)(F)F)n1ccnc1`, the outcome is reported as “inactive”.
`S=C1NCCN1` was tested, and the outcome was “inactive”.
For `CSc1nnc(C(C)(C)C)c(=O)n1N`, the outcome was “inactive”.
With `COc1ccc(C(=CC(=O)N2CCOCC2)c2ccc(Cl)cc2)cc1OC` the outcome was “inactive”.
For `N#CSCSC#N`, the outcome was “inactive”.
`CCOP(=O)(OCC)Oc1cc(C)nc(C(C)C)n1` was tested, and the outcome was “inactive”.
For `CNC(=O)ON=C(C)SC`, the outcome was “inactive”.
For `COc1cc(OC)nc(Sc2cccc(Cl)c2C(=O)O)n1`, the outcome was “inactive”.
For `CC(C)N(C(=O)SCC(Cl)=C(Cl)Cl)C(C)C`, the outcome was “inactive”.
In the case of `CN(C)NC(=O)CCC(=O)O`, the outcome is reported as “inactive”.
In the case of `CCc1cccc(CC)c1N(COC)C(=O)CCl`, the outcome is reported as “inactive”.
For `CC(C)=CC1C(C(=O)OCN2C(=O)C3=C(CCCC3)C2=O)C1(C)C` (stereo not drawn), the outcome was “inactive”.
`C#CCC1=C(C)C(OC(=O)C2C(C=C(C)C)C2(C)C)CC1=O` (stereo not drawn) was tested, and the outcome was “inactive”.

Each compound was assayed on alkyl and aryl transferase (GSTA2), GSTA2 (gene 2939) (assay: CLD_GSTA2_24hr: CellzDirect (CLD) Gene Expression Assay for alkyl and aryl transferase (GSTA2) at 24 hours (AID 2283693)).
Outline: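 GSTA2 transcript levels were quantified by quantitative nuclease protection assay in primary human hepatocytes 24 h after daily dosing with fresh solutions at multiple concentrations; 0.2% DMSO vehicle as baseline, cytotoxicity flagged morphologically.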
In the case of `Nc1nc(N)nc(NC2CC2)n1`, the outcome is reported as “inactive”.
In the case of `CCOP(=S)(OCC)OC(Cl)C(Cl)(Cl)Cl` (stereo not drawn), the outcome is reported as “inactive”.
With `CCOP(=S)(OCC)SCCSCC` the outcome was “inactive”.
For `CCCOCC(=Nc1ccc(Cl)cc1C(F)(F)F)n1ccnc1`, the outcome was “inactive”.
`C[Si](Cn1cncn1)(c1ccc(F)cc1)c1ccc(F)cc1` was tested, and the outcome was “inactive”.
In the case of `CCCSP(=O)(OCC)SCCC`, the outcome is reported as “inactive”.
For `S=C1NCCN1`, the outcome was “inactive”.
`CCOC(=O)CC(SP(=O)(OC)OC)C(=O)OCC` (stereo not drawn) was tested, and the outcome was “inactive”.
`CSc1nnc(C(C)(C)C)c(=O)n1N` was tested, and the outcome was “inactive”.
For `FC(F)C(F)(F)OCC(Cn1cncn1)c1ccc(Cl)cc1Cl` (stereo not drawn), the outcome was “inactive”.
For `COc1ccc(C(=CC(=O)N2CCOCC2)c2ccc(Cl)cc2)cc1OC`, the outcome was “inactive”.
For `CON=C(C(=O)OC)c1ccccc1CON=C(C)c1cccc(C(F)(F)F)c1`, the outcome was “inactive”.
With `N#CSCSC#N` the outcome was “inactive”.
In the case of `CSC1=N[C@@](C)(c2ccccc2)C(=O)N1Nc1ccccc1`, the outcome is reported as “inactive”.
With `CCOP(=S)(Oc1cnc(C(C)(C)C)nc1)OC(C)C` (stereo not drawn) the outcome was “inactive”.
`CCOP(=O)(OCC)Oc1cc(C)nc(C(C)C)n1` was tested, and the outcome was “inactive”.
`CNC(=O)ON=C(C)SC` was tested, and the outcome was “inactive”.
For `COc1cc(OC)nc(Sc2cccc(Cl)c2C(=O)O)n1`, the outcome was “inactive”.
With `CC(C)N(C(=O)SCC(Cl)=C(Cl)Cl)C(C)C` the outcome was “inactive”.
In the case of `Nc1c(Cl)cc([N+](=O)[O-])cc1Cl`, the outcome is reported as “inactive”.
In the case of `CCc1cccc(CC)c1N(COC)C(=O)CCl`, the outcome is reported as “inactive”.
In the case of `CN(C)C(=O)Nc1cccc(C(F)(F)F)c1`, the outcome is reported as “inactive”.
For `C#CCC1=C(C)C(OC(=O)C2C(C=C(C)C)C2(C)C)CC1=O` (stereo not drawn), the outcome was “inactive”.
